Screening data as filed in PubChem.
Luc counter = counter-screen: inhibitors of Kinase-Glo firefly luciferase; Q27757; 0.28% of 200,000 active; Kinase-Glo luciferase, ATP luminescence, 8 min; AID 1379; Potency, µM (highest dose often 38.3 µM), for the others: at the highest dose activity change, negative = inhibition, hits mostly inhibitors; also: % is scaled to controls: 0 for no effect and ±100 for the full control effect; nearly all actives have a fitted effect of over 60% in size
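Substrate mix (final 50 mM imidazole pH 7.2, 50 mM KCl, 7 mM MgCl2, 10 uM ATP, 0.01% Tween 20, 0.05% BSA) plus pin-tool compound, then Kinase-Glo detection mix; 8 min ambient, luminescence read.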
ELG1 genotox = induces genotoxicity in HEK293T cells with luciferase-tagged ELG1; HEK293T ELG1-luciferase reporter, luminescence, 16 h; Potency, µM (titrated, usually from 46 µM), inactives show at the top dose activity change, positive = activation, hits mostly activators; 1.3% of 330,000 active; AID 504466; also: % of control where 0% means no effect; nearly all actives have a fitted effect of over 60% in size
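HEK293T cells expressing luciferase-tagged ELG1 were treated with compound or DMSO for 16 hr at 37°C. Luciferase activity was then read after 30 min with ONE-Glo at room temperature; rising signal flags genetic stress.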
SMN2 splice enh = SMN2 splice variant enhancement; HEK293 SMN2-luciferase splicing reporter, luminescence, 30-36 h; Potency, µM (titrated, usually from 46.1 µM), inactives show at the highest dose activity change, positive = activation, hits mostly activators; 2.8% of 210,000 active; AID 1458; also: % of control where 0% means no effect; nearly all actives have a fitted effect of over 55% in size
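qHTS luciferase splicing reporter: luminescence rises when SMN2 exon 7 is included in transfected HEK293 cells. Compound exposure lasted 30-36 h at 37C, with 4.5 mM final sodium butyrate as control, followed by a ONE-Glo read.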
FLuc counter = inhibits or activates purified firefly luciferase, miR-21 counter-screen; purified FLuc, Km substrates, luminescence inhibition; P08659; AID 588342; 6.9% of 360,000 active; Potency, µM (highest dose often 57.5 µM), for inactives: at the top dose activity change, negative = inhibition, most hits filed as inhibitors;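 also: plate controls were vehicle for no effect and reference inhibitor for full effect; nearly all actives have a fitted effect of over 55% in size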
Target sequence (P08659 whole entry, looked up): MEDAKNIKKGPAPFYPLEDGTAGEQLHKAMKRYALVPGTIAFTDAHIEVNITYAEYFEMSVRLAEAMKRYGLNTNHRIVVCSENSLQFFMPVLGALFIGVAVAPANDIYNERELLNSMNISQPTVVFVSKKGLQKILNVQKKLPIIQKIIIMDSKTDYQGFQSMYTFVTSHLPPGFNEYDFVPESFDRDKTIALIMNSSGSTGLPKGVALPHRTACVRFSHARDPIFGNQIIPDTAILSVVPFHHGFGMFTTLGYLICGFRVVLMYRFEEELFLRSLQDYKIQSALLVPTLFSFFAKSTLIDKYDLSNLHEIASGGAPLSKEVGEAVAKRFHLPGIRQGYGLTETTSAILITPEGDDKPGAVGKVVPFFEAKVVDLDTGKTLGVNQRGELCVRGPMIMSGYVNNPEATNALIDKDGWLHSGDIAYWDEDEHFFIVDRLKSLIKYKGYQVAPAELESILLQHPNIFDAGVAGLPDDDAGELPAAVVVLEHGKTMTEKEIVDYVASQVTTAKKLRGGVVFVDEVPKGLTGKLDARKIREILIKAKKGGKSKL
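Purified P. pyralis luciferase (10nM final) with 10uM D-luciferin and 10uM ATP (Km levels) in 50mM Tris acetate pH 7.5, 10mM Mg acetate, 0.01% Tween-20, 0.05% BSA; qHTS 6-point titration, ~60 µM downward; luminescence read.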
Rab9 promoter act = activates the Rab9 promoter; Potency, µM (series often up to 9.22 µM), without a hit: at the top dose activation, negative = inhibition, usual class: activators; AID 485297; Huh7 Rab9 promoter-luciferase reporter, luminescence, 24 h; 2.8% of 320,000 active; also: % of control where 0% means no effect; nearly all actives have a fitted effect of over 60% in size
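Huh7 reporter line, Rab9 promoter upstream of luciferase. Compound exposure 24 h at 37 °C in reduced-serum medium with 10% FBS. Read-out: luminescence.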
NPC1 promoter act = activates the NPC1 promoter; Huh7 NPC1 promoter luciferase reporter, 24 h; Potency, µM (highest dose often 9.22 µM), without a hit: top-dose activation, usual class: activators; 2.4% of 320,000 active; AID 485313; also: % of control where 0% means no effect; nearly all actives have a fitted effect of over 60% in size
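Compounds in DMSO were transferred onto Huh7 NPC1-luciferase reporter cells pre-incubated 2 h; after 24 h at 37 °C, Amplite reagent was dispensed and luminescence recorded 10 min later.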
The depositor's hits bear a star; ? = inconclusive; . = not tested or not shown; [ ] = another dose, or the depositor's remark. Only some compounds are listed: those with a hit (about 7.5% of all), similar ones and a draw of the others. Calls follow the shape of the dose curve; as a rule, active = well fitted curve in the direction sought with a large enough effect; inconclusive = small, poorly fitted or top-dose-only effect, or another doubt; inactive = no such curve, though single readings can be large; an effect the other way counts as inactive or inconclusive. Potency is read from the fitted curve at half-maximal effect.

SMILES	Luc counter	ELG1 genotox	SMN2 splice enh	FLuc counter	Rab9 promoter act	NPC1 promoter act
CCc1ccc(CNC(=O)c2cccc(-n3cnc4cccnc43)c2C)cc1	.	.	.	3.9%	.	.
CCCCN(CCCC)CCCNC(=O)c1ccc2nc(N3CCCCC3)sc2c1	.	.	15.0%	3.8%	.	.
CCC(C)(C)c1ccc2c(c1)C(=O)c1ccccc1C2=O	-12.1%	?	?	1.69µM*	2.82µM*	1.58µM*
COc1ccc(O)c(C(=O)CC(=O)c2ccccc2C)c1	-1.1%	?	.	?	3.16µM*	?
COC(=O)c1cc(N=Nc2c(C)[nH]c3ccccc23)cc(C(=O)OC)c1	.	1.6%	.	-1.3%	-9.4%	0.4%
COc1ccc(/C(C)=N/Nc2nc3ccccc3nc2C)cc1	.	7.4%	.	2.69µM*	5.6%	4.0%
CC(=O)c1cccc(NC(=O)N2CCC(c3ccc(C)cc3)C2)c1 (centres undefined)	.	2.6%	.	16.9µM*	14.6%	?
Clc1cccc(-c2nnc(-c3ccccc3)o2)c1	-24.6%	1.16µM*	12.6µM*	1.51µM*	0.891µM*	1.41µM*
N#CCSc1nc2ccccc2o1	.	-1.7%	.	-1.2%	-4.1%	-1.6%
Cc1cc(=O)oc2cc(OCCCC[n+]3ccccc3)ccc12	.	3.6%	.	-5.1%	-2.8%	-4.6%
COC(=O)c1ccc(-c2ccc(F)cc2)nc1C	-5.0%	?	?	3.38µM*	3.55µM*	3.55µM*
CN(Cc1ccccc1)C(=O)COC(=O)CCC(=O)c1ccc(Cl)cc1	.	0.3%	.	.	.	.
COc1ccc(C(=O)COc2ccccc2C#N)cc1	.	?	.	?	3.16µM*	2.82µM*
NC(=O)N/N=C/c1cn(-c2ccccc2)nc1-c1cccs1	?	?	17.8µM*	2.13µM*	?	?
CCc1ccc(NC(=O)C(CC)n2nnc(C(=O)OC)c2C(=O)OC)cc1 (centres undefined)	.	.	0.8%	0.1%	.	.
COC(=O)c1cc2oc3ccccc3c2n1Cc1c(F)cccc1Cl	.	.	7.9%	-9.7%	.	.
Cc1ccc(N=Nc2ccc3ccccc3c2O)cc1	.	?	.	0.239µM*	2.51µM*	0.562µM*
Cc1cccc(NC(=O)c2ccc(CN3CC(=O)N4CCCCC4C3=O)cc2)c1C (centres undefined)	.	.	.	-8.9%	.	.
Cc1cc(-c2nnc(SCC(=O)Nc3cccc(F)c3)n2N)n[nH]1	.	1.0%	.	-1.6%	-0.1%	-3.9%
Cc1ccn2cc(-c3cccc(S(=O)(=O)N4CCCC4)c3)nc2c1	.	5.9%	.	12µM*	9.4%	14.3%
CC(C)(C)c1ccc(C(=O)Nc2cnccn2)cc1	2.5%	0.651µM*	28.2µM*	1.35µM*	0.562µM*	1.78µM*
COc1ccc(-c2cn3nc(SCC(=O)Nc4ccc(C)c(Cl)c4)ccc3n2)cc1	.	.	.	2.69µM*	.	.
Cc1ncoc1C(=O)Nc1ccc2c(c1)OCCO2	?	?	15.8µM*	12µM*	2.51µM*	3.16µM*
COc1ccc(/C=C/c2nc3ccccc3c(=O)o2)cc1	.	0.82µM*	.	0.601µM*	0.0891µM*	?
Cc1c(CC(=O)N2CCC(C(=O)O)CC2)c(=O)oc2cc3c(cc12)CCC1(CCCCC1)O3	.	8.3%	.	12µM*	2.8%	-3.2%
SMILES	Luc counter	ELG1 genotox	SMN2 splice enh	FLuc counter	Rab9 promoter act	NPC1 promoter act
COC(=O)CCC(=O)c1oc2ccccc2c1N	-6.6%	?	-10.8%	21.3µM*	-6.0%	-0.1%
COc1cc(-c2nc(Cc3ccccc3Cl)no2)cc(OC)c1OC	-1.7%	-2.4%	-22.0%	-0.5%	0.4%	2.1%
COc1ccc2oc(=O)c(C(=O)Nc3ccccc3C)cc2c1	.	?	.	1.69µM*	3.16µM*	3.16µM*
COC(=O)c1cccc(NC(=O)c2ccco2)c1	-2.1%	-0.4%	?	-17.7%	13.3%	13.9%
COc1c(C(=O)NNC(=O)c2ccccc2Cl)csc1Br	.	?	.	21.3µM*	?	3.55µM*
Cc1c(CC(=O)N[C@@H](C)C(=O)O)c(=O)oc2cc3c(cc12)CCC(C)(C)O3	.	-0.1%	.	?	15.1%	4.3%
COc1cc(NC(=O)COC(=O)c2ccc3ccccc3n2)cc(OC)c1	.	-2.9%	.	-2.6%	-2.3%	-0.7%
COc1ccc(C(=O)NCc2nnc(SCC(=O)N3CCCC3)o2)cc1OC	.	3.1%	.	-1.7%	2.7%	0.4%
COc1ccc(Cc2nc3ccc(C(=O)NCCc4ccc(OC)c(OC)c4)cc3o2)cc1	.	.	.	1.5%	.	.
COc1ccc(C(=O)COC(=O)c2cc(=O)[nH]c3ccccc23)c(OC)c1	.	?	.	?	2.24µM*	3.16µM*
CCOC(=O)O[C@@H](C)OC(=O)[C@@H]1N2C(=O)[C@@H](NC(=O)[C@@H](N)c3ccccc3)[C@H]2SC1(C)C	4.1%[17.1 µM]	.	3.8%[20.6 µM]	.	.	.
C/C=C/c1ccc(OCC(=O)OCc2csc(Nc3ccc(C)cc3)n2)c(OC)c1	5.8%	13.2%	11.2µM*	12µM*	?	?
CCOc1ccccc1N1CC(C(=O)NCCOc2ccccc2OC)CC1=O (centres undefined)	.	0.6%	.	6.1%	6.2%	0.9%
Nc1nc(-c2ccc3c(c2)CCCC3)cs1	-17.0%	?	11.2µM*	2.13µM*	2.82µM*	2.24µM*
CCCCNC(=O)C(CC)Sc1nnc(-c2cccc(F)c2)c(-c2cccc(F)c2)n1 (centres undefined)	.	.	.	-1.0%	.	.
COC(=O)C(=O)C/C(=N/Nc1ncnc2ccccc12)c1ccc(Cl)cc1	.	4.8%	.	9.53µM*	-1.3%	-7.4%
CC(=O)Nc1ccc(SCC(=O)O)cc1	2.0%	-0.9%	4.0%	1.1%	3.4%	-5.1%
CC(=O)Nc1ccc(S(=O)(=O)NC2CC(=O)N(c3ccc(C)c(C)c3)C2)cc1 (centres undefined)	.	0.0%	.	-13.6%	-9.6%	-8.5%
COC(=O)c1ccccc1NC(=O)c1cnc2c(-c3cccc(C)c3)c(C)nn2c1C	.	.	.	0.2%	.	.
CC(=O)Nc1ccc(-c2nnc3n(Cc4ccc(C)cc4)c(=O)c4ccccc4n23)cc1	.	.	.	0.2%	.	.
CC(=O)c1ccc(NC(=O)Cn2ncc3c(C)n(Cc4ccc(F)cc4)c(C)c3c2=O)cc1	.	.	1.5%	-13.4%	.	.
CCS(=O)(=O)n1nc(-c2ccc(Cl)cc2)nc1SCc1ccccc1	-1.2%	16.8%	14.1µM*	15.1µM*	?	28.8%
CCC(=O)Nc1ccc(NC(=O)C23CC4CC(CC(C4)C2)C3)cn1	-4.1%	?	?	-15.1%	21.4%	23.2%
S=C(NCCc1ccccc1)Nc1ccc(Br)cc1	0.7%	14.0%	20µM*	19µM*	?	20.5%
CCOc1ccccc1-c1noc(CCCC(=O)Nc2cccc(C(F)(F)F)c2)n1	.	.	-19.8%	-13.4%	.	.
